L929 necroptosis: L929 zVAD cell death inhibition. L929 zVAD necroptosis rescue, ATP luminescence, 24 h; with zVAD 60 µM. viability rescue, % at 10 µM. 220,000 tested, 0.38% active. AID 1377;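 active = activation, scaled between plate controls, above about 75%, limit read from the data; inactive = activation under that limit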
Mcl1-Bid inh: Mcl-1/Bid interaction inhibition; TR-FRET Mcl-1/Bid-Dy647 peptide binding, 1536-well; AID 1021; 220,000 tested, 0.97% active; Q07820; inhibition, % at 21.7 µM;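 active = compounds that cut the binding signal by more than half at the single screening dose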;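 also: His-tagged Mcl-1 with europium anti-His antibody binding Bid BH3 peptide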
Target sequence (Q07820 whole entry, looked up): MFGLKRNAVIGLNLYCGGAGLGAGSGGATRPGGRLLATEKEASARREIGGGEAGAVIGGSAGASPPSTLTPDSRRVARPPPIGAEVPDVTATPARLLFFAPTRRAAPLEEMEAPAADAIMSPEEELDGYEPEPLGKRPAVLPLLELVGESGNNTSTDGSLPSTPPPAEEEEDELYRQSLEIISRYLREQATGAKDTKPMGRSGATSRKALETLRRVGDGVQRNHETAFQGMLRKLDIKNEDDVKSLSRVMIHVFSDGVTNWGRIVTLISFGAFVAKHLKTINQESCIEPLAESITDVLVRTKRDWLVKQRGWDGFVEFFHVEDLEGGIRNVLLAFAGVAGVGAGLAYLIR
TNF death inh: blocks TNF-alpha induced death of Jurkat FADD-/- cells | Jurkat FADD-/- TNF necroptosis rescue, ATP luminescence, 24 h; 0 = TNF only, 100 = no-TNF cells | activation (protection from cell death), % at 10 µM | 220,000 tested, 0.068% active | AID 463075;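 active = activation, meaning protection from cell death, of at least 50% relative to plate controls; inactive = activation below 50%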;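 also: necroptosis triggered by 40 ng/mL TNF-alpha added together with compound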
Calpain2 inh: blocks pig calpain II enzyme activity. purified calpain II, fluorogenic peptide substrate, 30 min. inhibition, % at 16 µM. AID 1236. 220,000 tested, 0.37% active;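 active = inhibition above about 50%, limit read from the data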
Mcl1-Noxa inh: Mcl-1/Noxa interaction inhibition | 220,000 tested, 1.5% active | AID 1022 | inhibition, % at 21.7 µM | Q07820 | TR-FRET Mcl-1/Noxa peptide binding, 2 h;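 active = compounds that cut the protein-peptide binding signal by more than 50% relative to plate controls in a single-dose test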;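 also: His-tagged Mcl-1 with rhodamine Noxa BH3 peptide and terbium anti-His antibody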
Mcl-1 Bim block: inhibitors of Bim-Mcl-1 interaction, human; 190,000 tested, 0.1% active; Bead-based flow cytometry, Bim peptide-Mcl-1 binding; inhibition, % at 10 µM; AID 1009; in the data active = inhibition above about 40%
Of the large screens only hits and unclear results are named; the others gave an inactive call. Compounds with a hit are over-represented: about 2.8% of the library has one in this group of screens.

COC(=O)C(C)N(C(=O)c1ccc(C(=O)c2ccccc2)cc1)c1c(C)cccc1C (centres undefined)	none
Cc1ccc(S(=O)(=O)c2c(N)n(/N=C/c3ccco3)c3nc4ccccc4nc23)cc1	none
Oc1ccc(N=C/C=C/c2ccc(Br)cc2)cc1-c1nc2ccccc2s1	none
N#CC1=C(N)NC(SCC(=O)O)=C(C#N)C12CCCC2	none
COc1cc(C2C(C#N)=C(N)Oc3cc(O)ccc32)cc(OC)c1OC (centres undefined)	Mcl1-Bid inh 60
C/C(N)=C(/C#N)C(=O)CSc1nnc(Nc2c(C)cccc2C)s1	Mcl1-Noxa inh 72
CC(=O)c1c(C)[nH]c(C(=O)NC(C)c2ccccc2)c1C (centres undefined)	none
O=c1c(-c2ccccc2)c(O)cc(-c2ccncc2)n1-c1ccc(Cl)cc1	none
Cc1c(NC(=O)C(C)OC(=O)c2c3c(nc4ccccc24)CCC3)c(=O)n(-c2ccccc2)n1C (centres undefined)	Mcl1-Noxa inh 54
CCN(CC)C(=O)COC(=O)c1cc(-c2ccco2)nc2ccccc12	Mcl1-Noxa inh 89.8
O=c1oc2ccccc2nc1/C=C(\O)c1ccccc1	none (no result: Mcl-1 Bim block)
COc1ccc(/C=C/C(=O)OCC(=O)NCCC2=CCCCC2)cc1S(=O)(=O)N1CCOCC1	none
O=C(Nc1ccc2c(c1)OCCO2)c1cccc2nc3ccccc3nc12	Mcl1-Noxa inh 62
C/C=C\C=C/C(=O)Nc1cccc(C2=NOC3(C2)C[C@@H](C(N)=O)N(C(=O)c2ccc(Cl)cc2)C3)c1 (some centres undefined)	none (no result: Mcl-1 Bim block)
CN(C)CC1CCCCC1OC(=O)/C=C/c1ccccc1 (centres undefined)	none (no result: Mcl-1 Bim block)
COc1ccc(OC)c(N2C(=O)[C@@H]3C(c4ccccc4Cl)=NO[C@@H]3C2=O)c1	Mcl1-Noxa inh 59
Cc1ccc(NC(=O)CN2C(=O)N/C(=C\c3cccn3-c3cccc(C(=O)O)c3)C2=O)cc1	Mcl1-Noxa inh 63.1
CN(C)c1ccc(/C=N/n2c(-c3cccnc3)n[nH]c2=S)cc1	Mcl1-Noxa inh 55.5
Oc1ccc(/C=N/n2cc(-c3ccccc3)[nH]c2=S)cc1	Mcl1-Noxa inh 73.4
COc1cc(C(=O)OCCCN=C2NS(=O)(=O)c3ccccc32)cc(OC)c1OC	none
O=C(O)CNc1nc(-c2ccccc2)nc2c1oc1ccccc12	none (no result: Mcl-1 Bim block)
C/C(C/C(C)=C1/SC(=S)NC1=O)=C1\SC(=S)NC1=O	Mcl1-Bid inh 78, Mcl1-Noxa inh 73
CCOc1c(Cl)cc(CNc2ccc(S(N)(=O)=O)cc2)cc1OC	none (no result: L929 necroptosis)
CN1C(=O)/C(=C/c2cn(CC(=O)NCc3ccco3)c3ccccc23)NC1=S	Mcl1-Noxa inh 73
CS(=O)(=O)Nc1cccc(S(=O)(=O)N2CCN(C(=O)c3ccccc3)CC2)c1	none (no result: Mcl-1 Bim block)
Cc1ccc(Nc2nc(-c3cccnc3)nc3ccccc23)cc1	none (no result: Mcl-1 Bim block)
O=C1ON=C(c2ccccc2)/C1=C/c1ccc(OS(=O)(=O)c2ccccc2)cc1	Mcl1-Noxa inh 72
Cc1nc2scc(-c3ccccc3)c2c(=O)n1N	none
CN1CCN(c2cc3c(c4c2[nH]c2ccccc24)C(=O)CC(C)(C)C3)CC1	Mcl1-Noxa inh 54
S=c1[nH]nc(-c2cc(-c3ccccc3)n[nH]2)n1/N=C/c1ccc(Br)s1	Mcl1-Noxa inh 69.9 (no result: Mcl-1 Bim block)
COc1ccc(Cl)cc1NC(=O)CSc1nnc(CN2CCOCC2)n1-c1ccc(Cl)cc1	none
CN(CCN(C)C(C)(C)C)C(=O)C(c1ccccc1)c1ccccc1	Mcl1-Bid inh 74 (no result: Mcl-1 Bim block)
Cn1c(N)c(C(=O)COC(=O)c2cc(-c3ccco3)nc3ccccc23)c(=O)n(C)c1=O	Mcl1-Noxa inh 86.7
O=c1c2c3c(sc2[nH]c(=S)n1Cc1ccco1)CCC3	Mcl1-Noxa inh 76 (no result: Mcl-1 Bim block)
CC1(OC(=O)C2CCCC2)C(=O)C=C2C=C3CCCCN3C=C2C1=O (centres undefined)	none (no result: Mcl-1 Bim block)
NC(=O)C1CCN(C2=C(NS(=O)(=O)c3ccccc3)C(=O)c3ccccc3C2=O)CC1	none (no result: Mcl-1 Bim block)
CC1(C(=O)OCC(=O)c2c[nH]c3ccccc23)CC1(Cl)Cl (centres undefined)	none
CCc1nnc(NS(=O)(=O)c2ccc(N=CC3=C(O)CC(C)(C)CC3=O)cc2)s1	Mcl-1 Bim block 44
COC(=O)CC(NC(=O)c1ccco1)c1cccc2ccccc12 (centres undefined)	none
O=C(NCN1C(=O)C2C3C=CC(C3)C2C1=O)Nc1ccccn1 (centres undefined)	none
COc1ccc(/C=N/Nc2nc(-c3cccnc3)nc3ccccc23)cc1OC	none (no result: Mcl-1 Bim block)
C/C(=N\NC(=O)COc1ccc(C(C)(C)C)cc1)c1ccc2c(c1)OCCO2	Mcl-1 Bim block 65
O=C(Nc1ccc2nc(-c3ccco3)c(-c3ccco3)nc2c1)N1CCCCCC1	Mcl1-Bid inh 59, Mcl1-Noxa inh 105
CN(C)c1ncc(S(=O)(=O)c2ccc(Cl)cc2)c(-c2ccccc2)n1	Calpain2 inh 55.5
CCN(CC)C(=O)CC(c1cc(OC)c(OC)c(OC)c1)c1c(OC)cc(OC)c2ccc(=O)oc12 (centres undefined)	none (no result: Mcl-1 Bim block)
CCOC(=O)N1CCN(C(=O)c2ccc(OC(C)=O)cc2)CC1	none
O=C(O)CCNC1CCCCC1	none (no result: Mcl-1 Bim block)
O=[N+]([O-])c1ccc(NCc2ccc(Cl)cc2)nc1	Calpain2 inh 79.6 (no result: Mcl-1 Bim block)
O=S(=O)(c1ccc(Cl)cc1)c1cnc(-c2cccnc2)nc1-c1ccccc1	none
COC(=O)C1=C(C)N(C2CCCCC2)C(=O)/C1=C\c1cccs1	none
O=C(O)c1ccc(Cl)c(S(=O)(=O)Nc2ccc3[nH]c(=O)[nH]c3c2)c1	Mcl1-Noxa inh 56 (no result: Mcl-1 Bim block)
Cn1c(NCc2ccccc2)nc2c1c(=O)n(Cc1ccccc1)c(=O)n2C	Calpain2 inh 62
CCc1cccc(NC(=O)CS(=O)Cc2nc(-c3ccc(C)cc3)oc2C)c1 (centres undefined)	none
CCCCCNC(=O)c1ccc2c(=O)[nH]c3c(C(=O)NCC4CCCO4)sc(=S)n3c2c1 (centres undefined)	Mcl1-Noxa inh 52
COc1ccccc1CN(C)CC(=O)NC1CCCc2ccccc21 (centres undefined)	none
COC(=O)c1cc(NC(=S)NCc2ccc(Cl)cc2)cc(C(=O)OC)c1	Mcl1-Bid inh 97
CC1CC1C(=O)OCC(=O)Nc1ccc2[nH]c(=O)[nH]c2c1 (centres undefined)	Mcl1-Noxa inh 76
COc1ccc(-c2cc(C(=O)O)c(C)o2)cc1OC	none
CC(C)c1ccc(Nc2c([N+](=O)[O-])c(=O)n(C)c3ccccc23)cc1	none (no result: Mcl-1 Bim block)
CCOC(=O)N1CCN(C(=O)c2ccc(CN(c3ccccc3)S(C)(=O)=O)cc2)CC1	none
CCOC(=O)c1c(C)oc2cc(Br)c(OC(=O)N3CCOCC3)cc12	Mcl1-Bid inh 92
Oc1ccc(/C=N\Nc2cc(N3CCOCC3)nc(N3CCOCC3)n2)c(O)c1	none
Cc1nn(-c2ccccc2)c(C)c1/C=N/n1c(-c2ccc(Cl)cc2)n[nH]c1=S	Mcl1-Noxa inh 53
Cc1ccc(C(=O)N2CC(=O)Nc3ccc(F)cc3C2c2ccc(F)cc2)cc1[N+](=O)[O-] (centres undefined)	Mcl1-Bid inh 53
